Source: PubChem BioAssay
An excerpt weighted towards active compounds, which were near 7.4% of everything screened.
FLuc counter: inhibits or activates purified firefly luciferase, miR-21 counter-screen. Potency, µM (series often up to 57.5 µM), inactives show at the top dose activity change, negative = inhibition, usual class: inhibitors. purified FLuc, Km substrates, luminescence inhibition. actives 6.9% (n = 360,000). P08659;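 further: plate controls were vehicle for no effect and reference inhibitor for full effect; nearly all actives have a fitted effect of over 55% in size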
Target sequence (P08659 whole entry, looked up): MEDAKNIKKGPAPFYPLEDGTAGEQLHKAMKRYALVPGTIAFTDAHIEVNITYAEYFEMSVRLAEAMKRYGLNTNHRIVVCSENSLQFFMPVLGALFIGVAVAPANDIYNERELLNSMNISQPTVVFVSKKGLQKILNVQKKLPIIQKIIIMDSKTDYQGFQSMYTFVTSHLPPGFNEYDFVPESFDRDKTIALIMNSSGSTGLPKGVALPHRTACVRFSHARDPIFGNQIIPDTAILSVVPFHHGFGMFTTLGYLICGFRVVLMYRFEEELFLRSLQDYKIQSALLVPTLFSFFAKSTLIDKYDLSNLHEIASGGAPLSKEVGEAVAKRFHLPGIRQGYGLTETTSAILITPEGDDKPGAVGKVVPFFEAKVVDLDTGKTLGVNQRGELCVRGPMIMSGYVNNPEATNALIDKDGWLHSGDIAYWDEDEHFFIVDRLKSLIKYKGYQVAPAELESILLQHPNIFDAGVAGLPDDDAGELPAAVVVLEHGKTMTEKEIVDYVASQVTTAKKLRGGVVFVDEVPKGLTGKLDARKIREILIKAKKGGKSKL
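Purified P. pyralis luciferase, 10 nM final, with Km-level 10 uM D-luciferin and 10 uM ATP in 50 mM Tris acetate pH 7.5, 10 mM Mg acetate, 0.01% Tween-20, 0.05% BSA; 6-point qHTS titration about 60 µM downward; luminescence read.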
ELG1 genotox: inducers of genotoxicity in HEK293T ELG1-luciferase cells; HEK293T ELG1-luciferase reporter, luminescence, 16 h; Potency, µM (series often up to 46 µM), for inactives: at the highest dose activity change, positive = activation, actives largely listed as activators; actives 1.3% (n = 330,000); AID 504466; further: % of control where 0% means no effect; nearly all actives have a fitted effect of over 60% in size
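Cells (2,000/well) expressing the ELG1-luciferase fusion are dosed by pin tool and kept 16 hr at 37 °C, 5% CO2. Signal comes from ONE-Glo luciferase reagent after 30 min at room temperature.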
SMN2 splice up: increases expression of the SMN2 splice variant. AID 1458. actives 2.8% (n = 210,000). Potency, µM (series often up to 46.1 µM), for the others: at the top dose activity change, positive = activation, most hits filed as activators. HEK293 SMN2-luciferase splicing reporter, luminescence, 30-36 h; further: % of control where 0% means no effect; nearly all actives have a fitted effect of over 55% in size
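HEK293 cells carry an SMN2 minigene-luciferase reporter in which exon 7 inclusion puts luciferase in frame. Cells were seeded at 2000 cells/well, attached for 10-12 hours, then exposed to compounds for 30-36 hours at 37C before ONE-Glo luminescence.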
p53 reactivation: re-activators of mutant p53 | actives 0.063% (n = 320,000) | AID 504706 | Potency, µM (top dose mostly 92.2 µM), inactives show top-dose activity change, positive = activation, actives largely listed as activators | H1299 p53-A138V BP100-luciferase reporter, luminescence, 24 h; further: % of control where 0% means no effect; nearly all actives have a fitted effect of over 45% in size
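H1299 (p53-null), stable ts p53-A138V + BP100-Luc; 1000 cells/well, Opti-MEM/10% FBS; cpd 4 pt, 1:5; 24 h, 37 deg C, 5% CO2; detection reagent 10 min RT; luminescence.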
NPC1 promoter act: activates the NPC1 promoter | Potency, µM (series often up to 9.22 µM), inactives show at the highest dose activation, actives largely listed as activators | Huh7 NPC1 promoter luciferase reporter, 24 h | actives 2.4% (n = 320,000) | AID 485313; further: % of control where 0% means no effect; nearly all actives have a fitted effect of over 60% in size
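Luciferase expression driven by the NPC1 promoter was measured in stably transfected Huh7 cells after a 24 h compound incubation, using a luciferase reagent and a luminescence read.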
Rab9 promoter act: activators of Rab9 promoter; AID 485297; actives 2.8% (n = 320,000); Potency, µM (titrated, usually from 9.22 µM), inactives show at the highest dose activation, negative = inhibition, most hits filed as activators; Huh7 Rab9 promoter-luciferase reporter, luminescence, 24 h; further: % of control where 0% means no effect; nearly all actives have a fitted effect of over 60% in size
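Stable Rab9-luc Huh7, 1500 cells/well, 2 h settle; cmpd in DMSO, 24 h, 37 °C/5% CO2; luciferase reagent 10 min RT; luminescence.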
* hit, by the source's call; ? = inconclusive; nt = not tested or not shown. The call rests on the fitted dose curve; in most records, active means well fitted curve in the direction sought with a large enough effect; inconclusive means small, poorly fitted or top-dose-only effect, or another doubt; inactive means no such curve, though single readings can be large; an effect the other way counts as inactive or inconclusive. Potency means the concentration at half of the fitted maximal effect.

SMILES | FLuc counter | ELG1 genotox | SMN2 splice up | p53 reactivation | NPC1 promoter act | Rab9 promoter act
Cc1cccc(C(=O)NCCNC(=O)c2ccco2)c1 | 0.0% | 4.2% | nt | -1.8% | -1.4% | 2.8%
Cc1ccn2cc(-c3ccc4c(c3)NC(=O)CO4)nc2c1 | 2.39µM* | ? | 5.62µM* | 19.6% | 1.26µM* | 0.562µM*
CCOc1ccc(-c2cn3c(n2)sc2cc(C(=O)NCCc4ccc(OC)cc4OC)ccc23)cc1 | -13.4% | nt | 1.0% | nt | nt | nt
CN(CC(=O)Nc1ccccc1Cl)CC(=O)Nc1cccc2ccccc12 | nt | -8.8% | nt | -6.4% | nt | nt
CCc1cc(C(=O)O)c(NC(=O)/C=C/c2ccc(OC)cc2)s1 | 12µM* | ? | nt | ? | 2.51µM* | 2.82µM*
C/C(=N\NC(=O)c1cc(Br)ccc1O)c1cccc(NC(=O)c2ccccc2F)c1 | ? | 10.3% | nt | 10.8% | -1.2% | -5.2%
COc1ccc(N/C=C/C(=O)c2sc(-c3ccccc3)nc2C)cc1 | 6.75µM* | -5.7% | -13.5% | 4.1% | -2.2% | -2.3%
O=C(COc1coc(CN2CCN(c3ccccc3)CC2)cc1=O)NC1CCCCC1 | 1.9% | 2.2% | nt | -0.2% | 3.8% | 0.4%
CCOc1ccc(-c2cn(-c3ccc(OC)cc3)c(SC)n2)cc1 | 5.36µM* | ? | 11.2µM* | ? | ? | 3.98µM*
COc1ccc(CNC(=O)c2cnn(-c3ccc(C)cc3)c2-n2cccc2)cc1OC | -16.7% | nt | nt | nt | nt | nt
O=C(Cc1cccs1)N[C@@H]1c2ccccc2CC[C@@H]1OCc1ccccc1 | nt | -0.5% | nt | -2.8% | nt | nt
CCOc1ccc2nc(NC(=O)c3cnccn3)sc2c1 | 1.51µM* | ? | nt | 69.2% | 0.794µM* | 0.251µM*
CN1C(=O)/C(=C/c2ccc(OCc3ccc(C(=O)O)cc3)c(Cl)c2)NC1=S | -5.8% | -3.6% | nt | nt | -0.7% | -3.6%
Cc1ccc(Nc2nc(N)nc(CSC(=S)N3CCOCC3)n2)cc1 | 15.1µM* | ? | ? | 21.6% | 2.82µM* | ?
COc1ccccc1CNC(=O)C1CCCN(S(=O)(=O)c2ccc3c(c2)CCCN3C(C)=O)C1 (stereo not given) | -1.1% | nt | nt | nt | nt | nt
COc1cccc(CNCc2c(C(=O)O)c(C)n(Cc3ccc(F)cc3Cl)c2C)c1OC | -2.8% | nt | -8.7% | nt | nt | nt
Cc1ccccc1COc1ccc(-c2nn[nH]n2)cc1 | 26.9µM* | 9.1% | nt | 4.5% | 4.4% | 20.9%
CC(=O)Nc1ccc(C(=O)Nc2ccc3c(c2)OCCO3)cc1 | 15.1µM* | ? | nt | 4.6% | -2.3% | 4.9%
CN(C)c1ccc(C(=O)N/N=C/c2ccccn2)cc1 | 13.5µM* | ? | nt | 20.8% | 2.82µM* | 2.51µM*
CC(C)(C)c1ccc(/C=C/C(=O)c2ccc(NC3=NCCCS3)cc2)cc1 | 15.1µM* | -10.8% | -106.7% | -49.8% | 1.1% | -3.4%
O=C(Nc1ccccc1)c1ccc(-c2ccccc2Cl)o1 | 6.01µM* | ? | ? | ? | 28.8% | ?
c1ccc2nc(SCc3cn4ccccc4n3)cnc2c1 | ? | 1.5% | ? | -3.3% | ? | ?
CCOC(=O)C1CCCN(C2=NC(=O)/C(=C/c3ccc(OC)cc3)S2)C1 (stereo not given) | -10.8% | -0.4% | nt | -0.9% | -1.2% | 1.6%
COc1ccc(Cc2nnc(NC(=O)c3cccc(F)c3)s2)cc1OC | 1.2% | -0.3% | nt | 11.6% | 2.0% | -1.4%
CCOc1cccc(/C=N/NC(=S)Nc2ccccc2[N+](=O)[O-])c1O | ? | 0.366µM* | -80.7% | 7.2% | 4.9% | 1.5%
SMILES | FLuc counter | ELG1 genotox | SMN2 splice up | p53 reactivation | NPC1 promoter act | Rab9 promoter act
O=c1[nH]c(=O)c2nc(Br)n(C3OC(CO)C(O)C3O)c2[nH]1 (stereo not given) | nt | nt | -0.5% | nt | nt | nt
CC(C)(C)C1CCc2c(sc3c2C(=O)NC(c2ccco2)N3)C1 (stereo not given) | 3.01µM* | 13.1% | 12.6µM* | ? | ? | 2.51µM*
O=[N+]([O-])c1cccc(/C=C/c2ccc3cccc(O)c3n2)c1 | ? | ? | nt | 13.3% | ? | ?
Cc1ccc(C(=O)Nc2ccc(OCc3ccccc3)cc2)s1 | ? | ? | nt | 0.5% | ? | 29.4%
CC(=O)c1c(C)[nH]c(C(=O)Nc2cccc3ccccc23)c1C | -9.7% | -6.3% | nt | 3.5% | 0.6% | 10.4%
COc1ccc2cc(CCNC(=O)c3ccc(S(=O)(=O)N4CCCC4)cc3)c(=O)[nH]c2c1 | 3.3% | -8.4% | nt | 15.5% | -2.9% | 1.6%
CN(C)c1ccc(C#Cc2ccc3cc(CCCO)oc(=O)c3c2)cc1 | 1.69µM* | ? | nt | 23.3% | 2.82µM* | 0.6%
CC(=O)CSc1nc2c(c(=O)[nH]c(=O)n2C)n1Cc1cccc(Br)c1 | 1.2% | 20.6µM* | nt | nt | -1.5% | -0.1%
Cc1ccc2nc(-c3ccc(SCC(=O)Nc4ccc5c(c4)OCCO5)nc3)[nH]c2c1 | 0.601µM* | ? | ? | ? | 3.16µM* | 2.82µM*
Cc1ccc(NC(=O)CN(C)C(=O)CNC(=O)c2sc3ccccc3c2Cl)cc1 | 2.69µM* | 16.4µM* | nt | 19.4% | ? | 25.2%
COc1ccc(/C(O)=C(\C#N)c2nc3ccccc3n2C)cc1OC | -17.0% | 2.8% | -14.5% | -0.5% | 0.3% | 0.0%
COc1cccc(/C=N/NC(=O)CNC(=O)CCc2ccccc2)c1O | 9.53µM* | ? | nt | 14.0% | -7.7% | -13.2%
O=C(Nc1cccc(NC(=O)c2ccco2)c1)c1ccc2c(c1)OCO2 | 15.1µM* | 0.3% | 3.0% | 3.8% | 2.6% | -5.0%
CC1CCN(c2ccc(-c3ccc(NC(=O)C(F)(F)F)cc3)nn2)CC1 | ? | 0.731µM* | nt | 59.7% | 0.126µM* | 0.501µM*
CN1C(=O)C(C(=O)Nc2ccccc2F)c2ccccc21 (stereo not given) | 19µM* | -1.4% | 8.0% | -0.6% | -0.1% | 3.4%
O=C(Nc1ccc(F)cc1)c1oc2ccccc2c1NC(=O)C1CCCCC1 | -3.1% | nt | -3.2% | nt | nt | nt
Cn1cccc1C(=O)C(=O)Nc1ccc(Cl)cc1 | 1.9µM* | ? | 10µM* | ? | 0.794µM* | 0.501µM*
COc1ncccc1-c1nnn(-c2ccc(F)cc2)n1 | 5.36µM* | 9.2µM* | nt | 21.8% | 2.82µM* | 3.98µM*
CC(C)NC(=O)c1ccc(NC(=O)N2CCCCc3ccccc32)cc1 | -3.7% | nt | nt | nt | nt | nt
N#Cc1ccc(C(=O)Nc2ccc3ccccc3c2)cc1 | 1.35µM* | ? | nt | ? | 0.355µM* | 0.447µM*
O=C(O)c1cc(/C=N\O)ccc1OCc1ccccc1 | 3.9% | 25.1% | 15.0% | 3.6% | 0.7% | -1.4%
CCOC(=O)c1ccc(Nc2ncnc3nc[nH]c23)cc1 | ? | ? | 10µM* | 50.9% | ? | ?
